Results as given in PubChem BioAssay (NCATS).
Results filed as inconclusive are left out. Active and inactive are the calls of the source. Calls follow the shape of the dose curve; as a rule, active = well fitted curve in the direction sought with a large enough effect; inconclusive = small, poorly fitted or top-dose-only effect, or another doubt; inactive = no such curve, though single readings can be large; an effect the other way counts as inactive or inconclusive. Where a SMILES comes first, the peptide text is derived from it. The star is where a group is joined. Cbz = O=C(OCc1ccccc1)*; CH2F = FC*

What was measured:
[1] = target: Calcium and integrin-binding protein 1 (Homo sapiens) (UniProt Q99828); test: Primary qHTS for Identification of Calcium Integrin Binding Protein 1 (CIB1) Competitor (AID 1508620);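 also: GST tagged CIB1 binding a fluorescein labelled alphaIIb integrin peptide tracer; top concentration of the series differs between compounds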
Method in brief: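 CIB1-GST (1 uM final) and compound incubated 15 min at room temperature before adding FITC-alphaIIb peptide tracer (100 nM final). Competition for binding read by fluorescence polarization (ex 480, em 540) after another 15 min at room temperature.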

[2] = Primary qHTS for inhibitors of nuclear receptor binding SET domain protein 2 (NSD2) in an isogenic RCH-ACV NSD2 p.E1099K mutant (9B) (AID 1645876); also: nearly all actives have a fitted effect of over 70% in size
[3] = Primary qHTS for inhibitors of nuclear receptor binding SET domain protein 2 (NSD2) in an RCH-ACV wild type WT cells (2C) (AID 1645877); also: nearly all actives have a fitted effect of over 70% in size
% is scaled to controls: 0 for no effect and ±100 for the full control effect.

Sequence of Calcium and integrin-binding protein 1 (Homo sapiens) (Q99828 whole entry, looked up): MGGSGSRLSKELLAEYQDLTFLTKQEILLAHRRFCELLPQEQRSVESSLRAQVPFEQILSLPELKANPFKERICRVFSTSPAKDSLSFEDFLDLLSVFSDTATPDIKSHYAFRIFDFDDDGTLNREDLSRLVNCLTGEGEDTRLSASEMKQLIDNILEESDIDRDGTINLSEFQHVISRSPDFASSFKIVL

CC(=O)O[C@@H]1[C@@H](O)[C@H](C)O[C@@H](O[C@H]2[C@@H]3C=CO[C@@H](O[C@@H]4O[C@H](CO)[C@@H](O)[C@H](O)[C@H]4OC(C)=O)[C@@H]3[C@@]3(CO)O[C@@H]23)[C@@H]1OC(=O)/C=C/c1ccc(O)cc1
inactive: Potency [1] | Potency [2] | Potency [3]

COc1ccc(/C=C/C(=O)N2CCCC2)cc1
inactive: Potency [1] | Potency [2] | Potency [3]

Cc1ccc(C)c(S(=O)(=O)n2cnc3ccccc32)c1
inactive: Potency [1] | Potency [2] | Potency [3]

CC(C)C1NC(=O)C(CC2(O)c3ccccc3N3C(=O)C(Cc4ccccc4)NC32)NC1=O (centres undefined)
inactive: Potency [1] | Potency [2] | Potency [3]

NC(=O)[C@H](Cc1ccccc1)NC(=O)[C@H](CCCN=C(N)N)NC(=O)C12CC3CC(CC(C3)C1)C2
inactive: Potency [1] | activity change, negative = viability loss [2] -0.15% [at 9.23 µM] | activity change, negative = cell killing [3] 0.0232% [at 9.23 µM]

CC1(C)CCCC2(C)c3c4c(c(=O)oc(=O)c3=CCC12)=CCC1C(C)(C)CCCC41C (centres undefined)
inactive: Potency [1] | Potency [2] | Potency [3]

C[C@@]12CC3(S(=O)(=O)O)OC(O1)[C@]1(COC(=O)c4ccccc4)[C@H]3C[C@]21O[C@@H]1O[C@H](CO)[C@@H](O)[C@H](O)[C@H]1O
inactive: Potency [1] | Potency [2] | Potency [3]

O=C(O)/C=C/c1ccc(O[C@@H]2O[C@H](CO)[C@@H](O)[C@H](O)[C@H]2O)cc1
inactive: Potency [1] | Potency [2] | Potency [3]

CC1CC(=O)[C@]2(O)C(C(=O)OCCc3ccc(O)c(O)c3)=CO[C@@H](O[C@@H]3O[C@H](CO)[C@@H](O)[C@H](O)[C@H]3O)[C@H]12 (some centres undefined)
inactive: Potency [1] | Potency [2] | Potency [3]

O=C(Nc1ccc(N2CCC(C(=O)N3CCOCC3)CC2)cc1)c1cnc(Oc2ccccc2)nc1
inactive: Potency [1] | Potency [2] | Potency [3]

COC(=O)C1=CO[C@@H](O[C@@H]2O[C@H](CO[C@@H]3O[C@H](CO)[C@@H](O)[C@H](O)[C@H]3O)[C@@H](O)[C@H](O)[C@H]2O)[C@@H]2C(CO)=CC[C@H]12
inactive: Potency [1] | Potency [2] | Potency [3]

O=C(/C=C/c1ccc(O)c(O)c1)O[C@H]1[C@@H]2C=CO[C@@H](O[C@@H]3O[C@H](CO)[C@@H](O)[C@H](O)[C@H]3O)[C@@H]2[C@@]2(CO)O[C@@H]12
inactive: Potency [1] | Potency [2] | Potency [3]

CC1=C(CC/C(C)=C/C(=O)O)[C@@]2(C)CCCC(C)(C)C2CC1=O (some centres undefined)
inactive: Potency [1] | Potency [2] | Potency [3]

O=C(C[C@@H]1C(C(=O)O)=CO[C@@H](O[C@@H]2O[C@H](CO)[C@@H](O)[C@H](O)[C@H]2O)/C1=C\CO)OCCc1ccc(O)cc1
inactive: Potency [1] | Potency [2] | Potency [3]

CC1=CCC[C@@H]2[C@@](C)(CCc3ccoc3)[C@H](C(=O)O)CC[C@@]12C
inactive: Potency [1] | Potency [2] | Potency [3]

CC(C)c1ccc2c(c1)C(=O)CC1C(C)(C(=O)O)CCCC21C (centres undefined)
inactive: Potency [1] | Potency [2] | Potency [3]

COc1cc(/C=C/C(=O)OC[C@H]2O[C@@H](OC3CC(C)=C(C(=O)O)C(C)(C)C3)[C@H](O)[C@@H](O)[C@@H]2O)cc(OC)c1O (some centres undefined)
inactive: Potency [1] | Potency [2] | Potency [3]

CC(=O)/C=C/[C@H]1[C@](C)(O)[C@@H](O)[C@H](O)C2C(C)(C)CCC[C@@]21C (some centres undefined)
inactive: Potency [1] | Potency [2] | Potency [3]

CC1(C(=O)O)CCCC2(C)C3CCC4CC3(CCC12)CC4C(=O)O (centres undefined)
inactive: Potency [1] | Potency [2] | Potency [3]

CC1OC(OC2C(OC3C(O[C@H]4CC[C@@]5(C)C(CC[C@]6(C)C5C(=O)CC5=C7CC(C)(C)CC(O)[C@]7(C)CC[C@]56C)C4(C)C)OC(C(=O)O)C(O)C3O)OCC(O)C2O)C(O)C(O)C1O (some centres undefined)
inactive: Potency [1] | outcome [2] inactive [at 9.23 µM] | outcome [3] inactive [at 9.23 µM]

C/C(=C/CO)CC[C@H]1[C@]2(C)C[C@H](O)CC(C)(C)[C@H]2CC[C@]1(C)O
inactive: Potency [1] | Potency [2] | Potency [3]

OC[C@H]1O[C@@H](OC[C@H]2O[C@@H](OCc3ccccc3)[C@H](O)[C@@H](O)[C@@H]2O)[C@H](O)[C@@H](O)[C@@H]1O
inactive: Potency [1] | Potency [2] | Potency [3]

Cc1cc(-n2c(=O)[nH]c(=O)n(C)c2=O)ccc1Oc1ccc(SC(F)(F)F)cc1
inactive: Potency [1] | Potency [2] | Potency [3]

CC(C)=C1CC2[C@](C)(CC[C@@H](OC(=O)C3(C)OC3C)[C@@]2(C)O)CC1=O (some centres undefined)
inactive: Potency [1] | Potency [2] | Potency [3]

OC[C@@]1(O)CO[C@H](OC[C@H]2O[C@@H](OCCc3ccccc3)[C@H](O)[C@@H](O)[C@@H]2O)[C@@H]1O
inactive: Potency [1] | Potency [2] | Potency [3]

C/C=C/C=C/C(O)=C1/C(=O)[C@]2(C)C(=O)[C@@](C)(O)[C@H]1[C@H]([C@@]1(C)OC(=O)C(C)=C1O)[C@H]2C(=O)CC/C=C/C
inactive: Potency [1] | Potency [2] | Potency [3]

C=C1C2CCC3CC2(CC(O)C2(O)C1CC(OC1OC(CO)C(O)C(O)C1O)C2(C)C)CC3(C)O (centres undefined)
inactive: Potency [1] | Potency [2] | Potency [3]

CC(C)(O)c1ccc2c(c1)C(=O)C[C@H]1[C@](C)(C(=O)O)CCC[C@]21C
inactive: Potency [1] | Potency [2] | Potency [3]

O=C(OC[C@H]1O[C@H](O[C@]2(CO)O[C@H](CO)[C@@H](O)[C@@H]2O)[C@H](O)[C@@H](O)[C@@H]1O)c1ccc(O)cc1
inactive: Potency [1] | Potency [2] | Potency [3]

O=C(O)c1ccc(NC(=O)[C@H](CC2CCCC2)n2cnc(C(F)(F)F)c2)nc1
inactive: Potency [1] | Potency [2] | Potency [3]

CC(C)=CCc1cc(O[C@@H]2O[C@H](CO[C@@H]3OC[C@](O)(CO)[C@H]3O)[C@@H](O)[C@H](O)[C@H]2O)ccc1O
inactive: Potency [1] | Potency [2] | Potency [3]

C[C@@H]1O[C@@H](OC2C(O[C@H]3[C@H](O[C@H]4CC[C@@]5(C)C(CC[C@]6(C)C5CC=C5C7CC(C)(C)CC(O)[C@]7(C)CC[C@]56C)C4(C)C)O[C@H](C(=O)O)[C@@H](O)[C@@H]3O)OC(CO)C(O)C2O)[C@H](O)[C@H](O)[C@H]1O (some centres undefined)
inactive: Potency [1] | activity change, negative = viability loss [2] 3.07% [at 9.23 µM] | outcome [3] inactive [at 9.23 µM]

COc1cc(O)c2c(c1Cl)CC(C)OC2=O (centres undefined)
inactive: Potency [1] | Potency [2] | Potency [3]

CC(=O)O[C@H]1C[C@@H](O)C(C)(C)C2C[C@@H](OC(C)=O)[C@]3(C)C(CC[C@@]4(C)[C@H](c5ccoc5)OC(=O)[C@H]5O[C@]543)[C@]21C (some centres undefined)
inactive: Potency [1] | Potency [2] | Potency [3]

C[C@@H]1O[C@@H](O[C@H]2[C@H](O[C@H]3[C@H](O[C@H]4CC[C@@]5(C)C(CC[C@]6(C)C5CC=C5[C@@H]7CC(C)(C)C[C@@H](O)[C@]7(C)CC[C@]56C)[C@@]4(C)CO)O[C@H](C(=O)O)[C@@H](O)[C@@H]3O)O[C@H](CO)[C@H](O)[C@@H]2O)[C@H](O)[C@H](O)[C@H]1O (some centres undefined)
inactive: Potency [1] | outcome [2] inactive [at 9.23 µM] | outcome [3] inactive [at 9.23 µM]

C=C1CC23CC(=O)C4C(CO)(CO)CCCC4(C)C2CCC1C3 (centres undefined)
inactive: Potency [1] | Potency [2] | Potency [3]

C=C1CC[C@H]2[C@@](C)(CCC(O)[C@@]2(C)CO)[C@@H]1/C=C/C(=C\C(=O)O)C(=O)O (some centres undefined)
inactive: Potency [1] | Potency [2] | Potency [3]

CC(C)=CCC[C@](C)(O[C@@H]1O[C@H](CO[C@@H]2O[C@@H](CO)[C@H](O)[C@H]2O[C@@H]2OC[C@@H](O)[C@H](O)[C@H]2O)[C@@H](O)[C@H](O)[C@H]1O)[C@H]1CC[C@]2(C)[C@@H]1[C@H](O)CC1[C@@]3(C)CC[C@H](O[C@@H]4O[C@H](CO)[C@@H](O)[C@H](O)[C@H]4O[C@@H]4O[C@H](CO)[C@@H](O)[C@H](O)[C@H]4O)C(C)(C)C3CC[C@]12C (some centres undefined)
inactive: activity change, negative = inhibition [1] -3.93% [at 12.4 µM] | activity change, negative = viability loss [2] -9.17% [at 9.23 µM] | activity change, negative = cell killing [3] -15.6% [at 9.23 µM]

O=C(OCC(O)CO[C@@H]1O[C@H](C(=O)O)[C@@H](O)[C@H](O)[C@H]1O)c1ccccc1 (some centres undefined)
inactive: Potency [1] | Potency [2] | Potency [3]

CC(=O)[C@@H]1C[C@H](C(C)(C)O[C@@H]2O[C@H](CO)[C@@H](O)[C@H](O)[C@H]2O)CC[C@@]2(CO)OC(=O)C[C@@H]12
inactive: Potency [1] | Potency [2] | Potency [3]

COC(=O)C(Cc1ccccc1)NC(=O)c1ccccc1 (centres undefined)
inactive: Potency [1] | Potency [2] | Potency [3]

CC1=C2CC(=O)C(C)CC/C=C(\C)CC2(O)OC1=O (centres undefined)
inactive: Potency [1] | Potency [2] | Potency [3]

CC1(C)CCC2(C(=O)O)C(O)CC3(C)C(=CCC4C5(C)CCC(OC6OC(CO)C(O)C(O)C6OC6OC(CO)C(O)C(O)C6OC6OCC(O)(CO)C6O)C(C)(C)C5CCC43C)C2C1 (centres undefined)
inactive: Potency [1] | activity change, negative = viability loss [2] 3.44% [at 9.23 µM] | activity change, negative = cell killing [3] 2.63% [at 9.23 µM]

C=C1CCc2occ(C)c2[C@H]2[C@H]1[C@@]13O[C@@]1(C[C@@H](C)[C@H]3OC(C)=O)[C@H]1O[C@@]21C
inactive: Potency [1] | Potency [2] | Potency [3]

COC(=O)CC[C@H](NC(=O)[C@H](CC(C)C)NC(=O)OCc1ccccc1)C(=O)N[C@@H](Cc1cnc[nH]1)C(=O)N[C@@H](CC(=O)OC)C(=O)CF (Cbz-LE(OMe)HD(OMe)-CH2F)
inactive: Potency [1] | activity change, negative = viability loss [2] -7.97% [at 9.23 µM] | activity change, negative = cell killing [3] -7.81% [at 9.23 µM]

CC1=C(CO)CC(C(C)C2CCC3C4CC=C5CC(OC6OC(COC7OC(CO)C(O)C(O)C7O)C(O)C(O)C6O)CC(O)C5(C)C4CCC23C)OC1=O (centres undefined)
inactive: Potency [1] | Potency [2] | Potency [3]

CC(C)=CCC/C(C)=C/CO[C@@H]1O[C@H](CO[C@@H]2O[C@@H](CO)[C@H](O)[C@H]2O)[C@@H](O)[C@H](O)[C@H]1O
inactive: Potency [1] | Potency [2] | Potency [3]

CNc1nc(Cc2ccccc2)nc2c1CCNC[C@@H]2C
inactive: Potency [1] | Potency [2] | Potency [3]
